Where “and” joins values, the source holds several entries; their conditions need not be identical. Identical values can stand only once. Results filed as inconclusive are left out. Calls of active or inactive are those of the source. Rule for the calls: active = hit-call score of the fitted dose curve at least 0.9, where 1 is the maximum; inconclusive = response in the unintended direction; inactive = score below 0.9.
What follows are compounds tested against human Adrenergic, Alpha 2c Receptor (Adra2C), ADRA2C (gene 152) (UniProt P18825) (assay: NVS_GPCR_hAdra2C: NovaScreen (NVS) G Protein-Coupled Receptor Assay for human Adrenergic, Alpha 2c Receptor (Adra2C) (AID 2283259)).
Sequence of human Adrenergic, Alpha 2c Receptor (Adra2C), ADRA2C (gene 152) (P18825 whole entry, looked up): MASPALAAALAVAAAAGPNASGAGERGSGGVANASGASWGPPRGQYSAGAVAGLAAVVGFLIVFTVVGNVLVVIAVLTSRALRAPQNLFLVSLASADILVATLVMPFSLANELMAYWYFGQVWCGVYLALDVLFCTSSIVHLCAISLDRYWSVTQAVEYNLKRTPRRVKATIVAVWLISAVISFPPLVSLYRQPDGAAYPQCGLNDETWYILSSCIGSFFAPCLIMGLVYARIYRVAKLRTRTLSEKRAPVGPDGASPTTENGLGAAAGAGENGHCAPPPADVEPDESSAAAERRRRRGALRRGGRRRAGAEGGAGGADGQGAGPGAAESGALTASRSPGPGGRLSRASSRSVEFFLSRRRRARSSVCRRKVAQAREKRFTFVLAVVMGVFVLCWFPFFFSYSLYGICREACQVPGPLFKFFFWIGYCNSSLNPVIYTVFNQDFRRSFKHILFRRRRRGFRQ
Description: NVS_GPCR_hAdra2C is a biochemical, single-readout assay that uses extracted gene-proteins from SF9 in a cell-free assay. Measurements were taken 1 hour after chemical dosing in a 96-well plate.NVS_GPCR_hAdra2C is one of one assay component(s) measured or calculated from the NVS_GPCR_hAdra2C assay. It is designed to make measurements of radioligand binding, a form of binding reporter, as detected with scintillation counting signals by Filter-based radiodetection technology.Data from the assay component NVS_GPCR_hAdra2C was analyzed into 1 assay endpoint. This assay endpoint, NVS_GPCR_hAdra2C, was analyzed in the positive analysis fitting direction relative to DMSO as the negative control and baseline of activity. Using a type of binding reporter, loss-of-signal activity can be used to understand changes in the binding as they relate to the gene ADRA2C. Furthermore, this assay endpoint can be referred to as a primary readout, because the performed assay has only produced 1 assay endpoint. To generalize the intended target to other relatable targets, this assay endpoint is annotated to the gpcr intended target family, where the subfamily is rhodopsin-like receptor.
Binding assays used specific radioligands (tritiated, iodinated) with non-radioactive competitive displacement ligands in agonist or antagonist protocols (as indicated) and various reference compounds and inhibitors to titrate specific binding to receptors and transporters. Most enzyme assays (CYPs, kinases, phosphatases, proteases, HDACs) used recombinant protein and specific substrates (fluorescence mostly, some colorimetric and radioactive) and inhibitors, followed by a biochemical separation of substrate and product. All assays for the biochemical HTS were initially run in duplicate at a single concentration (10 uM for CYP450 assays and 25 uM for all others). […] Each assay was run with positive and negative controls, and concurrent controls on every plate. The follow-up (secondary) screen tested active chemical-pairs in concentration series, as well as a few additional assays not tested in the primary screen, some selected negative inactives, and several cases re-run in the concentration series for confirmatory purposes.
`CC/C(=C(/CC)c1ccc(O)cc1)c1ccc(O)cc1` was tested, and the AC50 was 19.2 µM (active) and 25 µM (active) and 5.86 µM (active). In the case of `Cc1cc(F)ccc1-c1cc(N2CC[C@@H](O)[C@H]2CO)ncc1N(C)C(=O)C(C)(C)c1cc(C(F)(F)F)cc(C(F)(F)F)c1`, the AC50 is reported as 5.39 µM (active). `CN(C)c1ccc(C(=C2C=CC(=[N+](C)C)C=C2)c2ccc(N(C)C)cc2)cc1` was tested, and the AC50 was 1.79 µM (active). With `CCOC(=O)O[C@H](C)OC(=O)c1ccc2c(c1)cc(C(=O)NC1CCN(C(C)C)CC1)n2Cc1cc(-c2ccc(Cl)s2)on1` the AC50 was 2.01 µM (active). In the case of `Cc1occc1C(=O)Nc1ccc(C(=O)N2CCC(F)(F)/C(=C\C(=O)N3CCC(N4CCCCC4)CC3)c3ccccc32)cc1`, the AC50 is reported as 1.03 µM (active). For `COc1cc(C(=O)NC2CCN(C)CC2)ccc1Nc1ncc2c(n1)N(C1CCCC1)CC(F)(F)C(=O)N2C`, the AC50 was 6.01 µM (active). With `CCCCCCCCOC(=O)c1cc(O)c(O)c(O)c1` the AC50 was 11.8 µM (active). In the case of `CN(C)C(=O)C1(N2CCCCC2)CCN(CC[C@@]2(c3ccc(Cl)c(Cl)c3)CN(C(=O)c3ccccc3)CCO2)CC1`, the AC50 is reported as 12.1 µM (active). In the case of `Clc1cc(Cl)c2c(c1)N=C1CCCCCN1C2`, the AC50 is reported as 5.73 µM (active). For `O=C1c2ccccc2C(=O)N1CCc1noc(-c2ccc(CN3CCCCCC3)s2)n1`, the AC50 was 1.08 µM (active). `CCN(CC)C(=O)c1cc(S(=O)(=O)Cc2ccccc2)c(N2CCC(c3ccccc3)CC2)cc1N(CC)CCN(C)C` was tested, and the AC50 was 9.22 µM (active). For `COc1ccc2cc(S(=O)(=O)N[C@H](CC(=O)N[C@H](Cc3ccc(CN4[C@H](C)CCC[C@@H]4C)cc3)C(=O)N(C)C(C)C)c3ccc4c(c3)OCO4)ccc2c1`, the AC50 was 5.22 µM (active). For `NCc1cccc(C2CCN(C(=O)c3ccc(C#Cc4ccccc4F)o3)CC2)c1`, the AC50 was 4.51 µM (active). In the case of `CCN(Cc1cccnc1)C(=O)c1cccc(Cl)c1[C@]1(C)C(=O)N(Cc2ccc(OC)cc2OC)c2ccc(Cl)cc21`, the AC50 is reported as 2.22 µM (active).

Source: PubChem BioAssay (EPA / NIEHS)
